Out of some 300,000 compounds screened, about 3,700 (1.2%) were called active. A call without a number means that no potency is given here. Another 20% or so got no clear call; they are omitted. This is one part of a sample in which actives are shown more often than they occur. Calls follow the shape of the full dose curve; tested in HEK293 cells.
Experiment: qHTS for Inhibitors of binding or entry into cells for Lassa Virus; also: nearly all actives have a fitted effect of over 50% in size
Settings: Lassa virus pseudotype entry inhibition, cell reporter; series mostly up to 37.9 µM
In the case of `N#Cc1c(NC(=O)CSc2nc3ccccc3c(=O)n2Cc2ccco2)sc2c1CCCC2`, the Potency is reported as “inactive”. With `COc1ccccc1CNS(=O)(=O)c1cc(C(=O)NCc2ccccn2)c(Cl)cc1Cl` the Potency was “inactive”. With `CS(=O)(=O)c1ccc2nc(NC(=O)c3ccc(N4CCCC4=O)cc3)sc2c1` the Potency was “inactive”. For `Cc1ccc(C(=O)NC2CCC2)cc1-c1ccc(C(=O)NCC2CC2)cc1`, the Potency was 11.2 µM (active). In the case of `CC(=O)COc1ccc2c(-c3ccccc3)cc(=O)oc2c1`, the Potency is reported as “inactive”. In the case of `C=CCn1c(C)cc(C2=NNC(=NCC)SC2)c1C`, the Potency is reported as 1.64 µM (active). In the case of `O=C1CCN(C(=S)NCCc2ccccc2)CC1`, the Potency is reported as “inactive”. In the case of `CCCC=Cc1ccc(CN2C(C(C)C)C(=O)N(Cc3cn(CC4CCCCC4)nn3)CCS2(=O)=O)cc1` (stereo not given), the Potency is reported as 25 µM (active). For `CC(C(=O)NC1CCCC1)N1CCN(S(=O)(=O)c2ccccc2Cl)CC1` (stereo not given), the Potency was “inactive”. With `COc1ccc(CCNS(=O)(=O)c2cc(-c3cc(C)no3)ccc2C)cc1OC` the Potency was “inactive”. For `CCCCCCCCn1c2c(c(=N)c3c1CCC3)CCCC2`, the Potency was 5.62 µM (active). In the case of `CCOc1cc(N2CCOCC2)c(OCC)cc1NC(=O)c1cc(C)nc2ccccc12`, the Potency is reported as “inactive”. In the case of `CSc1ccccc1N1CCN(CCCCCC(=O)NC2CCCc3ccccc32)CC1` (stereo not given), the Potency is reported as 11.6 µM (active). For `COc1cccc(N(CC(=O)N2CCc3ccccc3C2)S(C)(=O)=O)c1`, the Potency was “inactive”. With `CCOC(=O)N1CCN(C(=O)COc2ccc(Br)cc2)CC1` the Potency was “inactive”. With `Cc1csc(=O)n1CC(=O)Nc1ccc(S(C)(=O)=O)cc1` the Potency was “inactive”. In the case of `CN1CCN(c2ccc(S(=O)(=O)Nc3ccccc3)cc2[N+](=O)[O-])CC1`, the Potency is reported as “inactive”. With `Cc1oc2ncnc(N3CCCCC3)c2c1C(=O)N1CCN(c2cccc(Cl)c2)CC1` the Potency was “inactive”. For `Cc1c(Cl)cccc1NC(=S)NCc1ccc2c(c1)OCO2`, the Potency was “inactive”. For `CN1CCOC1c1ccc(C2OCCN2C)cc1` (stereo not given), the Potency was “inactive”. In the case of `Cc1cccc(C=CC(=O)c2ccc(Cl)cc2)c1`, the Potency is reported as “inactive”. With `COc1ccc(/C=C2\CCCC3C2=NN(C(=O)c2scnc2C)C3c2ccc(OC)cc2)cc1` (stereo not given) the Potency was 1.03 µM (active). In the case of `Cc1cccc(NS(=O)(=O)c2ccc(C(=O)NCC(C)(C)N3CCOCC3)cc2)c1C`, the Potency is reported as “inactive”. In the case of `O=C(O)c1cnn2c(C(F)(F)F)cc(-c3ccccc3)nc12`, the Potency is reported as “inactive”. For `CCCCC(CCC(=O)Nc1ccc(C(=O)OCC)cc1)C(=O)O` (stereo not given), the Potency was “inactive”. In the case of `Cc1ccc(CSCC(=O)N(C)CC(=O)Nc2ccc(C)cc2)cc1`, the Potency is reported as “inactive”. For `O=C(/C=C/c1cccc([N+](=O)[O-])c1)OCC(=O)N1CCOCC1`, the Potency was “inactive”. For `CNC(=S)N1CCN(c2ccccn2)CC1`, the Potency was “inactive”. In the case of `CC1CCCN(CC(=O)Nc2cc(Cl)ccc2Oc2ccccc2)C1` (stereo not given), the Potency is reported as “inactive”. In the case of `CCS(=O)(=O)Nc1ccc(C2=NN(S(=O)(=O)c3ccc(F)cc3)C(c3ccco3)C2)cc1` (stereo not given), the Potency is reported as 7.3 µM (active). With `CN(c1ccccc1)S(=O)(=O)c1cccc(NC(=O)Cc2ccc(Cl)cc2)c1` the Potency was 8.91 µM (active). With `O=C(NCc1ccc(F)cc1)c1ccc2nc(N3CCCCC3)sc2c1` the Potency was “inactive”. For `CN(C)S(=O)(=O)c1cccc(NC(=O)Cc2ccsc2)c1`, the Potency was 2.82 µM (active). For `CC(CC(=O)N1CCN(c2ccccc2)CC1)S(=O)(=O)c1ccc2c(c1)NC(=O)CS2` (stereo not given), the Potency was “inactive”. In the case of `O=C(CSc1nncs1)NC1CCCc2ccccc21` (stereo not given), the Potency is reported as “inactive”. With `O=C(c1ccccc1)C(Cn1cncn1)C(Sc1ccccc1)c1ccccc1` (stereo not given) the Potency was 22.4 µM (active). In the case of `O=C(COC(=O)c1ccc2c(c1)OCCO2)NCc1ccccc1Cl`, the Potency is reported as “inactive”. In the case of `CCCCOc1ccc(C(=O)NN2CCN(C)CC2)cc1`, the Potency is reported as “inactive”. For `c1ccc2c(NC3C4CC5CC(C4)CC3C5)nc(N3CCOCC3)nc2c1` (stereo not given), the Potency was “inactive”. In the case of `O=C(Nc1ccccc1Cl)/C(Cl)=C(\Cl)S(=O)c1ccccc1` (stereo not given), the Potency is reported as 8.91 µM (active). For `O=C(Nc1cccc(F)c1)NC1CCCCCCC1`, the Potency was 12.6 µM (active). With `COC(=O)c1sc(N2CCN(Cc3ccccc3)CC2)nc1N` the Potency was “inactive”. With `O=C(COC(=O)c1ccc(Oc2ccccc2)cc1)Nc1nnc(-c2ccccc2)o1` the Potency was “inactive”. With `O=C(Nc1ccccc1Cl)c1ccc2nsnc2c1` the Potency was “inactive”. For `O=C1c2ccccc2C(=O)N1CCCCCCN1C(=O)c2ccccc2C1=O`, the Potency was “inactive”. In the case of `COc1ccc(Cl)cc1NC(=O)NCC1CCN(Cc2ccccc2F)CC1`, the Potency is reported as “inactive”. With `Cc1ccc2c(=O)cc(C(=O)Nc3sc4c(c3C(=O)NCc3cccnc3)CCCC4)oc2c1` the Potency was “inactive”. In the case of `Cc1ccc(Oc2ccc(N)cc2)cc1`, the Potency is reported as “inactive”. With `O=C(Nc1cccc([N+](=O)[O-])c1)c1ccc2c(c1)OCO2` the Potency was “inactive”. For `O=C(Nc1ccn(Cc2ccccc2)n1)c1n[nH]c([N+](=O)[O-])c1Cl`, the Potency was 7.31 µM (active). For `CCOc1ccccc1NC(=S)C(=C([O-])c1ccc2c(c1)OCCO2)[n+]1ccc(CC)cc1`, the Potency was “inactive”. With `O=C(Nc1ncccc1O)c1ccc(C(=O)c2ccccc2)cc1` the Potency was “inactive”. For `COc1ccc(-c2cc(-c3ccccc3)nc3c2COc2ccc(Cl)cc2-3)cc1`, the Potency was “inactive”. With `O=C(c1ccccc1)N1CCN(C(=O)c2cc3nc(-c4ccccc4)cc(C(F)(F)F)n3n2)CC1` the Potency was 11.2 µM (active). For `Cc1ccc(-n2cnc3cc(C(=O)NCCC4=CCCCC4)ccc32)cc1Cl`, the Potency was “inactive”. With `COc1cccc(-c2nnc(NC(=O)c3ccc(S(=O)(=O)N(CC(C)C)CC(C)C)cc3)o2)c1` the Potency was 7.08 µM (active). In the case of `COc1ccc(/C=N/NC(=O)c2cc(-c3cccc(C)c3)nc3ccccc23)cc1O`, the Potency is reported as 7.08 µM (active). With `Cc1ccc(C(=O)Nc2ccc(NC(=O)c3cccs3)cc2)c(C)c1` the Potency was “inactive”. With `CC(=O)c1ccc(NC(=O)COc2ccccc2-c2nc(-c3ccccc3)no2)cc1` the Potency was “inactive”. In the case of `Cc1ccc(S(=O)(=O)N2CCC(=O)N([C@H](COCc3ccccc3)C(C)C)CC2)cc1`, the Potency is reported as “inactive”. With `Cc1ccc(-c2csc(NC(=O)Cc3cccs3)n2)cc1C` the Potency was 15.8 µM (active). For `C=CCN(CC=C)S(=O)(=O)c1ccc(C(=O)Nc2sc3c(c2C(N)=O)CCCCC3)cc1`, the Potency was “inactive”. In the case of `CCOC(=O)C1CCCN(C(=O)C2CCN(S(=O)(=O)c3ccc(Cl)c(C(F)(F)F)c3)CC2)C1` (stereo not given), the Potency is reported as “inactive”. With `O=C(c1ccc(F)c(S(=O)(=O)N2CCOCC2)c1)N(CCc1ccccc1)Cc1ccccc1` the Potency was “inactive”. In the case of `C/C(=C\C(=O)c1ccc(Br)cc1)N1CCCCC1`, the Potency is reported as “inactive”. For `COc1cccc(C(=O)Nc2ccc(NC(=O)c3ccco3)cn2)c1`, the Potency was “inactive”. In the case of `Cc1c(NC(=S)NCc2ccc(F)cc2)cccc1[N+](=O)[O-]`, the Potency is reported as “inactive”. With `C/C(=N\NC(=O)c1cc(-c2ccc(O)cc2)nc2ccccc12)c1cccnc1` the Potency was “inactive”. For `COc1ccc(N2CCN(C(=O)COC(=O)c3cccc(S(=O)(=O)Nc4ccccc4OC)c3)CC2)cc1`, the Potency was “inactive”. In the case of `S=C(NCc1ccc(Cl)cc1)NC1CCCCC1`, the Potency is reported as “inactive”. In the case of `Oc1cc2c(cc1O)CN(C(=S)NCCc1ccc(Cl)cc1)CCC2`, the Potency is reported as 11.6 µM (active). With `Cc1cccc(N2CCN(C(=O)c3cc4c(=O)[nH]c5ccccc5c4n3C)CC2)c1C` the Potency was “inactive”. In the case of `CC(C)Cn1cnc2c1c(=O)n(CC(=O)NN)c(=O)n2Cc1ccccc1`, the Potency is reported as “inactive”. For `COc1cccc(N(C(=O)c2snc(C(N)=O)c2N)C(C(=O)NCC2CCCO2)c2c[nH]c3ccccc23)c1` (stereo not given), the Potency was 5.62 µM (active). In the case of `Cc1cc(NC(=O)CCC(=O)N(CC(=O)NCC2CCCO2)c2ccccc2C)no1` (stereo not given), the Potency is reported as “inactive”. In the case of `COc1cc(C(=O)N2CCN(c3ccc(Nc4ccc(C)cc4)nn3)CC2)cc(OC)c1OC`, the Potency is reported as “inactive”. For `Cc1cccc(C(=O)Nc2nnc(Cc3c[nH]c4ccccc34)s2)c1`, the Potency was “inactive”. With `O=C(/C=C/c1ccccc1)N1CCN(Cc2cc(=O)n3nc(-c4ccccc4F)sc3n2)CC1` the Potency was “inactive”. For `OC(COc1ccccc1)CN1CCN(c2cccc(Cl)c2)CC1` (stereo not given), the Potency was “inactive”. With `Cc1cc2c(cc3c(SCc4nc(-c5ccccc5)oc4C)nnc(C)n32)o1` the Potency was “inactive”. In the case of `O=C(c1ccco1)n1nc(-c2ccc(Cl)cc2)nc1NCc1ccccc1`, the Potency is reported as “inactive”. For `CC(C)Oc1ccc(NC(=O)c2cc3ccccc3o2)cc1`, the Potency was “inactive”. In the case of `COc1ccc(CC(=O)Nc2nc(-c3ccc(F)c(F)c3)cs2)cc1OC`, the Potency is reported as 11.2 µM (active). With `O=C(NCCc1ccc(Cl)cc1)c1ccc2c(c1)N(Cc1ccc(F)cc1)C(=O)CS2` the Potency was “inactive”. With `CCS(=O)(=O)Nc1ccc(C2=NN(C(C)=O)C(c3cccs3)C2)cc1` (stereo not given) the Potency was “inactive”. For `CSCCC(NS(=O)(=O)c1ccc(C)cc1)C(=O)N(C)CC(=O)Nc1ccccc1Br` (stereo not given), the Potency was “inactive”. In the case of `Cc1ccc(NC(=S)NC(=O)c2ccc(-c3ccccc3)cc2)cc1`, the Potency is reported as “inactive”. For `COc1cccc(-c2nc(S(=O)(=O)c3ccc(C)cc3)c(NCc3ccccc3)o2)c1`, the Potency was 10 µM (active). For `Cc1ccc(-c2csc(NC(=O)c3cccs3)n2)cc1`, the Potency was “inactive”. In the case of `NC(=O)c1ccccc1N(Cc1ccccc1)S(=O)(=O)c1ccccc1`, the Potency is reported as “inactive”. With `O=C(Nc1ccc(N2CCOCC2)cc1)c1ccc2c(c1)OCO2` the Potency was “inactive”. In the case of `Cc1ccc(NC(=O)N2CCC(c3nc4c(nnn4Cc4c(F)cccc4Cl)c(=O)[nH]3)CC2)cc1`, the Potency is reported as “inactive”. With `CS(=O)(=O)c1ccc(-c2nnc(NC(=O)c3ccc4c(c3)OCCO4)o2)cc1` the Potency was “inactive”. With `C=CCNC(=O)c1ccc(C)c(Br)c1` the Potency was “inactive”. For `O=C(CSc1nnc(COc2ccc(Cl)cc2)n1Cc1ccco1)N1CCNC1=O`, the Potency was “inactive”. For `CN(C)S(=O)(=O)c1cccc(NC(=O)COC(=O)/C=C/c2cccs2)c1`, the Potency was “inactive”. In the case of `COc1cc2c(cc1OC)CN(C(=O)c1cc(S(=O)(=O)N3CCCCC3)ccc1Cl)CC2`, the Potency is reported as “inactive”. With `Cc1ccc(CNC(=O)c2c(-c3ccccc3)noc2C)cc1` the Potency was “inactive”. With `O=C(O)C1C2C=CC(O2)C1C(=O)Nc1ccccn1` (stereo not given) the Potency was “inactive”. With `Oc1[nH]c2ccccc2c1N=Nc1c(F)c(F)c(F)c(F)c1F` the Potency was “inactive”. For `NC(=O)C1CCN(C(=O)c2cccc(NC(=O)c3nsc4ccccc34)c2)CC1`, the Potency was “inactive”. In the case of `CC(=NNC(=O)c1ccc2nc[nH]c2c1)c1ccc(Br)cc1`, the Potency is reported as “inactive”. With `CCOc1ccc(/C=N\NC(=O)c2c(C)nc3cc(C)ccn23)cc1` the Potency was “inactive”. In the case of `O=C(NNC(=O)c1ccc(-c2ccccc2)cc1)Nc1ccccc1`, the Potency is reported as “inactive”. With `Cc1[nH]c2ccccc2c1C(=O)C(C)Sc1nnc(C2CC2)o1` (stereo not given) the Potency was “inactive”.
Potency is read from the fitted curve at half-maximal effect.
